High-throughput results: PubChem BioAssay, National Center for Advancing Translational Sciences (NCATS)
This excerpt belongs to a sample that is enriched for hits.
KDM5B inhibitor – KDM5B demethylase inhibition; 2.6% of 220,000 active; Q9UGL1; AID 1347165; Potency, µM (doses to about 57.7 µM), usual class: inhibitors; KDM5B demethylase, FDH-coupled NADH fluorescence (FDH is formaldehyde dehydrogenase); active = well fitted inhibition curve with a large enough effect; note: nearly all actives have a fitted effect of over 70% in size
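Compound dilutions met 200 nM (final) KDM5BΔAP for 10 min at room temperature before substrate addition. The substrate mix held 12.5 µM H3K4me3 with cofactors 25 µM α-ketoglutarate and 50 µM Fe²⁺. NADH signal gain over 30 min defined activity.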
Hits are given with their value; - = inactive.

SMILES | KDM5B inhibitor
CCCc1nc(C(=O)NCc2nc(C)cc(C(F)(F)F)n2)cs1 | -
Fc1cccc(-c2nnn3c2nc(NCc2ccc4c(c2)OCO4)c2ccccc23)c1 | -
COc1ncccc1-c1cnc2[nH]cc(CC(=O)NC(C)C)c2c1 | 31.6µM
CN(CCc1ccccc1)CCN1CC2(CCN(c3ncccc3C#N)CC2)OC1=O | 32µM
COc1ccc(C(=O)N2CCCN(c3nc4ncccc4o3)CC2)cc1 | -
CC(C)NCc1ccc(-c2ccccc2)o1 | -
CCCc1noc(-c2cccn3c(CNC(=O)c4ccc(F)cc4)nnc23)n1 | 14.1µM
O=C(Cn1ccc2c(Cl)cccc21)Nc1ccc(O)cc1 | -
CC(OC(=O)C12CC3CC(CC(C3)C1)C2)C(=O)Nc1ccc(Oc2ccccc2)cc1 (centres undefined) | -
CC(=O)N1Cc2ccccc2CC2(CCCCN2CC2CCOCC2)C1 (centres undefined) | -
FC(F)(F)c1ccc(Cl)c(N/N=C/c2ccc(Cl)cc2Cl)c1 | -
COc1ccc(CC(=O)N2CCCN(c3nc4ncccc4o3)CC2)cc1 | -
Cc1nc(C)c(C(=O)C2=C(O)C(=O)N(CCN3CCOCC3)C2c2ccc(Cl)cc2)s1 (centres undefined) | -
CC(C)c1ccc(N/C=C/C(=O)c2ccc(Br)cc2)cc1 | -
CCc1ccc(CNC(=O)c2cnccn2)s1 | -
O=C(CSC1=Nc2ccccc2CS1)NC1CCCC1 | -
Cc1ccc(C2Cn3nnc(-c4noc(-c5ccc(C)s5)n4)c3CO2)cc1 (centres undefined) | 13µM
C[S+](=O)([O-])N1CC2(Cc3ccccc31)CN(C(=O)c1ccccc1Cl)C2 | -
CN(C)c1nc2c(c(N3C[C@@H](CN4CCCC4)[C@@H](CO)C3)n1)CCCC2 | -
CCN(CC)S(=O)(=O)c1ccc(C(C)NC(=O)c2nn(CC)c(=O)c3ccccc23)cc1 (centres undefined) | -
CNC(=O)c1ccc(S(=O)(=O)Nc2ccccc2)cc1 | -
CCCN1CCN(C(=O)[C@H]2CCC[C@H]2NC(=O)c2ccc(OC)nc2)CC1 | -
CCn1cc(C(=O)N2CCN(C)CC2c2ccccc2)c2ccccc21 (centres undefined) | -
Cc1ccc2nc(-c3cccnc3)cc(C(=O)NCCc3ccc(F)cc3)c2c1 | -
COc1cccc(CN2CCC3(CC2)CC(O)CCO3)n1 (centres undefined) | -
SMILES | KDM5B inhibitor
COc1ccc(-c2cc(C(=O)NC3CC3)c3c(C4CCCN4)noc3n2)cc1 (centres undefined) | 79µM
COc1cccc(-c2nc(SCc3cc(=O)c4cc(C)c(C)cc4[nH]3)n[nH]2)c1 | -
O=C1CN(Cc2ccc(-c3ccccc3)cc2)CCN1c1ccc(Cl)nn1 | -
COc1cccc(C(=O)N2CCN(C(=O)C3CCCO3)CC2)c1 (centres undefined) | -
Cc1ccc(NC(=O)CSc2nnc(Cc3ccccc3)o2)cc1Cl | -
CNc1nc2c(s1)C[C@]1(C)CCC([C@H](C)C(=O)N3CCSCC3)[C@H](O)[C@H]1[C@@H]2C (some centres undefined) | -
CN(c1ccccc1)c1cc(=O)c2ccnc(-c3ccccc3O)c2o1 | -
Cc1oc(-c2cccc(Cl)c2)nc1CN1CCOCC1 | -
CCCCOc1ccc(S(=O)(=O)c2ccc(OCCCC)cc2)cc1 | -
CC(C)c1noc(-c2cccn3c(CNC(=O)c4cccc(F)c4)nnc23)n1 | 25µM
COc1ccc(-c2cc(-c3ccc(N4CCOCC4)nc3)cn3cncc23)cc1 | -
CCOC(=O)c1c(NC(=O)Cn2nnc(-c3ccccc3)n2)sc(CC)c1C | -
COC(=O)c1c(C)[nH]c(C(=O)N2CCCC2c2cc(OC)ccc2OC)c1C (centres undefined) | -
Cc1ccc(C(=O)NCc2nnc3c(-c4nc(C5CC5)no4)cccn23)cc1C | 10µM
c1ccc(-c2noc(-c3cncnc3NCc3ccco3)n2)cc1 | -
CN1CCN(c2nnc(-c3ccc(Cl)cc3)c3ccccc23)CC1 | -
COCc1ccc2c(c1)c(OC(C)(C)C(=O)NC1CCOCC1)nn2Cc1ccccc1 | 28.2µM
O=S(=O)(c1cccc2nsnc12)N(Cc1ccccc1)C1CC1 | -
CC(=O)N(c1nc(C)c(C(=O)Nc2ccc3cc[nH]c3c2)s1)C(C)C | -
CN(C)[C@H]1CCCCN(C(=O)c2cccc(-c3cccc(F)c3)c2)C1 | -
CCc1nc2c(NS(=O)(=O)c3cccnc3)cccn2n1 | -
CCc1ccc(OCC(=O)Nc2ccc(SCc3cc(=O)n4c(ncn4C(C)C)n3)cc2)cc1 | -
Cc1ccc(-c2nc3scc(CCNC(=O)Cc4ccc(Cl)cc4)n3n2)cc1 | -
CCn1nc(C(=O)OCCOc2ccccc2Cl)c2ccccc2c1=O | -
Cc1cc(C)c(S(=O)(=O)N2CCOC23CCN(C(=O)CC(C)C)CC3)c(C)c1 | -
SMILES | KDM5B inhibitor
CN1CCN(c2cc(=O)c3ccnc(-c4ccccc4F)c3o2)CC1 | 35µM
O=C(Cn1nc2c(cc1=O)CCCCC2)N1CCC(c2ccccc2)CC1 | -
CCCNC(=O)Nc1cccc(C(N)=O)c1C | -
O=C(Nc1ccccc1F)Nc1ccccc1SCc1cc(=O)n2ccccc2n1 | -
COCCN1CCC(N2CCN(S(=O)(=O)c3cccc(Cl)c3)CC2)C1=O (centres undefined) | -
CN(C)c1cccc(-c2nc(N3CCOCC3)cc3c2CN(Cc2cnn(C)c2)C3=O)c1 | -
N#Cc1ccc(C(=O)Nc2ccc3ncnc(N4CCCCC4)c3c2)cc1 | -
O=C(NCc1nnc2cc(-c3nc(C4CC4)no3)ccn12)c1ccccc1 | -
c1ccc2oc(CSc3ccc4c(c3)OCCO4)nc2c1 | -
O=C(CSc1ccccc1)N1CCCC2(C1)Nc1cccnc1NC2=NC1CCCC1 (centres undefined) | 28.2µM
COc1ccc(Nc2nc(-c3ccc(OC)cc3)c(CCC(=O)O)s2)cc1 | -
COc1cccc(-c2cn3c(n2)N(C(=O)Cc2ccsc2)CCC3)c1 | -
CCN(CC)c1cc(CCC(=O)NCc2ccc(Cl)cc2)ccn1 | 22µM
COc1ccccc1-c1cnc(NC(=O)c2ccc(F)c(Cl)c2)c2c1CCO2 | -
Cc1cn2nc(C(=O)NC3CCC(C)CC3)cc2c(N2CCCC2)n1 (centres undefined) | 28µM
COC(=O)[C@@H]1Cc2c([nH]c3ccccc23)[C@H]2C[C@@H](NCCc3cnc[nH]3)C[C@@H](c3cccc(Cl)c3)N21 | -
COc1cccc(NC(=O)c2c(-c3ccccc3)oc3ccc(OC)cc23)c1 | -
CCc1cc(SC#N)cc(CC)c1N | -
Cc1cc(C)cc(Nc2nc(C)cc(=O)n2CC(=O)Nc2cccc(Br)c2)c1 | 28µM
O=C(NCCc1ccccn1)c1ccc(F)cc1 | -
Cc1cccc(C(=O)NC2CCSC2=O)c1 (centres undefined) | -
CCC(=O)N1Cc2ccccc2CC2(CCCN(CC3CCNCC3)C2)C1 (centres undefined) | -
COc1ccc(-c2nccc3c(=O)cc(N(C)C)oc23)cn1 | 40µM
CC1CCCN(CCS(=O)c2ccccc2)C1 (centres undefined) | -
COc1cccc(Nc2ncc3c(n2)C(C)(C(=O)NCCCn2ccnc2)CC3)c1 (centres undefined) | -
SMILES | KDM5B inhibitor
O=Cc1c(-c2ccc(F)cc2)[nH]c2ccccc12 | -
COc1cccc(C(=O)N2CCC3(C2)NC(=O)N(Cc2ccc(Cl)cc2)C3=O)c1 (centres undefined) | -
COc1ncccc1-c1nc(-c2c(C)noc2C)cc2[nH]c(C)cc12 | -
Cn1cnc2ccc(-c3ccncc3)nc2c1=O | -
NNC(=O)C(O)c1ccccc1 (centres undefined) | -
CC1(C(=O)NCc2cccs2)CCCCC(=O)N1 (centres undefined) | -
COCCNC(=O)C1(CCO)CCN(Cc2ccccc2)C1 (centres undefined) | -
O=C(Cn1nc2c(cc1=O)CCCCC2)NC1CCCC1 | -
CC(=O)N1CCN(c2nc3ncccc3o2)CC1 | 32µM
CCOc1ccc(C(=O)Nc2cccc(-c3nnc4n3CCCC4)c2)cc1 | -
